For 20 compounds, Potency results are on record in PubChem BioAssay AID743373 (National Center for Advancing Translational Sciences (NCATS), 2014).

Where “and” joins values, the source holds several entries; their conditions need not be identical. Equal values may be shown once. Results filed as inconclusive are left out. A call without a number means that no potency is given here. Calls of active or inactive are those of the source. The call rests on the fitted dose curve; in most records, active means well fitted inhibition curve with a large enough effect; inconclusive means small, poorly fitted or top-dose-only effect; inactive means flat fitted curve, though single readings scatter.

For this assay, the target named is Galactokinase (Homo sapiens) (UniProt P51570). The assay can be described thus: qHTS for Inhibitors of Human Galactokinase (GALK): Confirmation Assay for SAR round 4. As to conditions: recombinant GALK, ADP-Glo luminescence, 1 h; series mostly up to 57.5 µM. The text has this: Inherited deficiency of galactose-1-phosphate uridyltransferase (GALT) can result in a potentially lethal disorder called Classic Galactosemia (OMIM 230400). Several lines of evidence indicate that an elevated level of galactose-1-phosphate (gal-1-p), the product of galactokinase (GALK), is a major, if not sole, pathogenic mechanism in patients with classic galactosemia. Therefore, finding inhibitors of GALK is a potential novel therapy for this inherent metabolic disease and is the long term goal of this project. Active compounds observed in the qHTS GALK assay (AID: 1868) were cherry picked and re-screened for validation. GALK (provided by Kent Lai) was assayed using ATP and D-(+)-Galactose (Sigma-Aldrich cat# G0750) as substrates. Promega ADP-Glo technology was used to detect the ADP product formed after the kinase reaction. Kinase reactions with and without GALK were used as negative and positive controls together with Protein Tyrosine Phosphatase CD45 inhibitor (EMD Bioscience cat# 540215) which is shown to inhibit GALK activity. Decrease in activity corresponds to inhibition of the enzyme, the desired outcome for this assay. NIH Molecular Libraries Probe Production Network [MLPCN] NIH Chemical Genomics Center [NCGC] Grant: R03 MH085689-01 PI Name: Kent Lai, University of Utah
Chain of Galactokinase (Homo sapiens) (P51570 whole entry, looked up): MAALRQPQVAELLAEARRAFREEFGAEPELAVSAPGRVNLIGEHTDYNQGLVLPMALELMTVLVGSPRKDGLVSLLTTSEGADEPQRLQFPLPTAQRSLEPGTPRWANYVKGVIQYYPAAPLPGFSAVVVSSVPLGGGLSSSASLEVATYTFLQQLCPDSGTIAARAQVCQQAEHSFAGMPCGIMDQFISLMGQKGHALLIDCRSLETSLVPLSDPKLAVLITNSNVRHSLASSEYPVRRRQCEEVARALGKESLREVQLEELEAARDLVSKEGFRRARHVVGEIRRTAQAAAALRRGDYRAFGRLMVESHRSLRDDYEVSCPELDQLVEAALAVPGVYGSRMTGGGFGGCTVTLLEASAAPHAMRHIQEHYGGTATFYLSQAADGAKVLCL
Two uL/well of ATP-buffer solution (35 uM ATP, 20mM HEPES pH8.0, 5 mM MgCl2, 60 mM NaCl, 1 mM DTT, 0.01% BSA final concentration) was dispensed into 1536-well, assay plates (Greiner, solid white medium-binding plates) with Aurora Discovery BioRAPTR Flying Reagent Dispenser (FRD; Beckton-Dickenson). Compound and control solution (23 nL) was transferred to the assay plate using the Kalypsys 1536-pin tool apparatus. Half uL/well GALK-galactose solution (5 nM GALK, 100 uM galactose, 20 mM HEPES pH8.0, 5 mM MgCl2, 60 mM NaCl, 1 mM DTT, 0.01% BSA final concentration) was then added using the FRD yielding a total kinase reaction volume of 2.5 uL/ well. After 1 hour of room temperature incubation, 2.5 uL ADP-Glo reagent A was added and incubated for 15 min. Five micorliter of ADP-Glo reagent B was then added per well and incubated for additional 15 min at room temperature. Luminescence was detected with the ViewLux plate reader (Perkin Elmer, Waltham, MA) using a 1 sec exposure time and 2x binning.
On to `CC1=C(C(=O)NC2CCCC2)C(c2[nH]ncc2Cl)N=C(Nc2nc3ccccc3o2)N1` (stereo not given), for which the Potency entry was “inactive”. Regarding `CC1=C(C(=O)Nc2noc3ccccc23)C2(CCCC2)N=C(Nc2nc3ccccc3o2)N1`, the Potency entry is “inactive”. For `CC1=C(C(=O)Nc2nc3ccccc3s2)C(c2[nH]ncc2Cl)N=C(Nc2nc3ccccc3o2)N1` (stereo not given) the value was “inactive”; for `CNC(=O)C1=C(C)NC(Nc2nc3ccccc3o2)=NC12CCCC2`, “inactive”; for `CC1=C(C(=O)Nc2nc3ccccc3s2)C2(CCCC2)N=C(Nc2nc3ccccc3o2)N1`, “inactive”. As for `O=C1CCCC2=C1C(c1[nH]ncc1Br)N=C(Nc1nc3ccccc3o1)N2` (stereo not given), the Potency is 15.3 µM (active). Take `O=C1CCCC2=C1C(c1ccccc1Cl)N=C(Nc1nc3ccccc3o1)N2` (stereo not given): the Potency was 13.7 µM (active).

As for `CC1=C(C(=O)Nc2noc3ccccc23)C(c2nn(C)cc2Cl)N=C(Nc2nc3ccccc3o2)N1` (stereo not given), the Potency entry is “inactive”. For `CC1=C(C(=O)Nc2ccon2)C(c2ccccc2Br)N=C(Nc2nc3ccccc3o2)N1` (stereo not given) the value was 7.69 µM (active); for `CC(C)CN1CC2=C(C1=O)C(c1ccccc1Cl)N=C(Nc1nc3ccccc3o1)N2` (stereo not given), “inactive”; for `CC1=C(C(=O)Nc2nc3ccccc3s2)C(c2nn(C)cc2Cl)N=C(Nc2nc3ccccc3o2)N1` (stereo not given), “inactive”.

Regarding `O=C1CCCC2=C1C(c1ccccc1I)N=C(Nc1nc3ccccc3o1)N2` (stereo not given), the Potency was 3.06 µM (active). Take `O=C1CCCC2=C1C(c1ccncc1Cl)N=C(Nc1nc3ccccc3o1)N2` (stereo not given): the Potency is 10.9 µM (active). For the compound `O=C1CCCC2=C1C(c1ccccc1Br)N=C(Nc1nc3ccccc3o1)N2` (stereo not given), the Potency is 4.32 µM (active).

As for `O=C1C2=C(CN1c1ccccc1)NC(Nc1nc3ccccc3o1)=NC2c1ccccc1Cl` (stereo not given), the Potency result was “inactive”. As to `O=C1C2=C(CN1Cc1ccccc1)NC(Nc1nc3ccccc3o1)=NC2c1ccccc1Cl` (stereo not given), the Potency result is “inactive”. Regarding `CC1=C(C(=O)Nc2ccon2)C2(CCCC2)N=C(Nc2nc3ccccc3o2)N1`, the Potency is 7.69 µM (active). `CC1=C(C(=O)Nc2nncs2)C(c2[nH]ncc2Cl)N=C(Nc2nc3ccccc3o2)N1` (stereo not given): the Potency is 7.69 µM (active). As for `CC1=C(C(=O)Nc2ccc(Cl)cc2)C(c2ccccc2Br)N=C(Nc2nc3ccccc3o2)N1` (stereo not given), the entry is “inactive”. On to `O=C1CCCC2=C1C(c1[nH]ncc1Cl)N=C(Nc1nc3ccccc3o1)N2` (stereo not given), for which the Potency is 5.44 µM (active) and 6.85 µM (active).
